Among all 400,000 compounds or so, about 5,500 (1.4%) were called active. A call without a number means that no potency is given here. Not shown: some 9% with an inconclusive outcome. The call rests on the fitted dose curve; in most records, active means well fitted cell-killing curve with a large enough effect; inconclusive means small, poorly fitted or top-dose-only effect, or effect the other way; inactive means flat fitted curve, though single readings scatter. The full list was thinned out, with actives kept by preference.
Test: qHTS assay for MDR1-selective chemotherapeutics: Primary screen using the parental adenocarcinoma cell KB-3-1; further: nearly all actives have a fitted effect of over 60% in size
Conditions: KB-3-1 viability, CellTiter-Glo ATP luminescence, 72 h; series mostly up to 46.1 µM
Summary of the method: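 Here the drug-naive KB-3-1 line serves as comparator for MDR sub-line selectivity; cells received compound titrations, 72 h at 37 °C, then CellTiter-Glo readout.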
Potency means the concentration at half of the fitted maximal effect.

Row | Compound | Potency
1 | CCCCn1c(CNC(=O)C23CC4CC(CC(C4)C2)C3)nnc1SCC(=O)Nc1ccc(C)cc1 | inactive
2 | O=C(Cn1nc(C(F)(F)F)c2c1CCCC2)Nc1ccc(Cl)cc1 | inactive
3 | Cc1ccc(C(CC(=O)O)Nc2nc(N3CCCCC3)nc(N3CCCCC3)n2)cc1 (centres undefined) | inactive
4 | O=C1CCC[C@@H]2C[C@@]3(C[C@@H]4CCN1[C@H]24)Nc1ccccc1NC3=NCc1ccccc1 | inactive
5 | CCOC(=O)CN1C(C(=O)c2ccccc2)=C(OC(=O)C(C)(C)C)c2ccccc2S1(=O)=O | inactive
6 | COc1ccc(NC(=O)Cn2c(=O)n(Cc3ccc(C(=O)NCc4ccccc4Cl)cc3)c(=O)c3ccccc32)cc1 | inactive
7 | CN(C)C(=S)N=c1ssc(=S)n1Cc1ccco1 | 4.11 µM (active)
8 | C/C(=N/Nc1ccc(Cl)cc1)c1cnnc(-c2ccccc2)n1 | inactive
9 | C/C(=N/NC(=O)CC(=O)N/N=C(\C)c1ccc([N+](=O)[O-])cc1)c1ccc([N+](=O)[O-])cc1 | inactive
10 | COc1ccc(C2C(C#N)=C(N)Oc3cc(N)ccc32)cc1OC (centres undefined) | 16.4 µM (active)
11 | CCc1ccccc1N1CN(Cc2ccco2)CNC1=S | inactive
12 | COc1ccc(OC)c(NC(=O)C2CCCN(S(=O)(=O)c3ccc4c(c3)CCCC(=O)N4)C2)c1 (centres undefined) | inactive
13 | COc1ccc(C2c3c(oc4ccccc4c3=O)C(=O)N2Cc2ccc3c(c2)OCO3)cc1 (centres undefined) | inactive
14 | Fc1ccc(C(Nc2ccc(Cl)c(C(F)(F)F)c2)c2nnc(-c3ccccc3)o2)cc1 (centres undefined) | inactive
15 | COc1ccccc1N1CC(C(=O)Nc2ccc(S(=O)(=O)N3CCOCC3)cc2)CC1=O (centres undefined) | inactive
16 | CCOC(=O)/C(=C\c1ccc([N+](=O)[O-])cc1)C(=O)c1cc(C(C)=O)c(Nc2ccccc2)s1 | 3.26 µM (active)
17 | Cc1nc2nc(NCc3cccc(Br)c3)[nH]n2c(=O)c1Cc1ccccc1 | inactive
18 | Cc1cccc(NS(=O)(=O)c2ccc(-c3cnc(C4CC4)o3)cc2)c1 | 1.46 µM (active)
19 | Cc1cccc(-n2ccnc2SCC(=O)Nc2cccc3ccccc23)c1C | inactive
20 | Cc1ccc(C(=O)CSc2nc(-c3ccccc3)nc3c2CCCC3)c(C)c1 | inactive
21 | COc1cccc(N2CCN(S(=O)(=O)c3cc(Br)cc4c3N(C(=O)C3CC3)CC4)CC2)c1 | inactive
22 | O=C(CC1Oc2ccccc2NC1=O)NCc1ccc(F)cc1 (centres undefined) | inactive
23 | O=C(OCC(=O)N1CCN(C(=O)c2ccco2)CC1)c1cccc(O)c1 | inactive
24 | CCN(CCCNC(=O)Cn1ncc2c([nH]c3ccccc32)c1=O)c1cccc(C)c1 | inactive
25 | CCCC(=O)Nc1nc2ccc(NC(=O)c3c(F)c(F)c(OC)c(F)c3F)cc2s1 | 2.59 µM (active)
26 | O=C(CSc1ccccc1)Nc1ccc(C(=O)Nc2cccc(O)c2)cc1 | inactive

Row | Compound | Potency
27 | COc1ccc(-c2nn(CC(=O)Nc3ccccc3F)c3c2cnc2ccc(F)cc23)cc1 | inactive
28 | CC(C)(O)C#Cc1ccc(CN2CCC(CO)(CCc3ccccc3)CC2)cc1 | inactive
29 | Cc1cccc(NC(=O)c2ccc([N+](=O)[O-])o2)c1 | 9.2 µM (active)
30 | CCOc1[nH]n(-c2ccc(Cl)cc2)c(=O)c1C=Nc1ccc(O)cc1 | 18.4 µM (active)
31 | CN(CCOc1ccc(CC2SC(=O)NC2=O)cc1)c1ccccn1 (centres undefined) | inactive
32 | CCC(C)(C)c1ccc(OCC(=O)N(C)C)c(C(C)(C)CC)c1 | 16.4 µM (active)
33 | COc1ccc(NC(=O)C(c2ccccc2)N2Cc3ccccc3C2=O)cc1 (centres undefined) | inactive
34 | O=S(=O)(Nc1ccc2nc(-c3cccc(Cl)c3)oc2c1)c1ccccc1 | inactive
35 | c1ccc(-c2cc(N3CCCCC3)c3ccccc3n2)cc1 | inactive
36 | CCS(=O)(=O)N1CCc2cc(C(=O)NCc3ccc(OC)cc3)ccc21 | inactive
37 | Cc1ccc(OCC(=O)Nc2ccc(Cl)c(-c3nc4ccccc4[nH]3)c2)cc1C | inactive
38 | COc1ccc(OC)c(S(=O)(=O)Nc2cccc(-c3ccc4nncn4n3)c2)c1 | inactive
39 | CCC(C(=O)Nc1cc(OC)ccc1OC)n1c(=O)c(C(F)(F)F)nc2ccccc21 (centres undefined) | inactive
40 | COc1ccc(NC(=O)CN2CCCN(Cc3ccccc3)S2(=O)=O)cc1 | inactive
41 | COc1cc(OC)c2c(-c3cccc(-c4cccc(N)c4)c3)cc(=O)oc2c1 | 4.11 µM (active)
42 | COc1ccc(NC(=O)CSc2nnc(-c3nnn(-c4ccc(F)cc4)c3C)o2)cc1 | inactive
43 | CCOCCCNC(=O)c1cn(CC)c2ccc(S(=O)(=O)N3CCc4ccccc4C3)cc2c1=O | inactive
44 | NC(=O)Nc1ccc(C(=O)OCC(=O)NC2CCCc3ccccc32)cc1 (centres undefined) | inactive
45 | Cc1ccc(-c2nn(CCC(=O)Nc3ccc(Cl)c(Cl)c3)c(=O)c3ccccc23)cc1 | inactive
46 | CC1(C(=O)O)CCN1C(=O)/C=C/c1ccccc1 (centres undefined) | inactive
47 | CCc1ccccc1NC(=O)Cc1ccc(NC(=O)N2CCCCc3ccccc32)cc1 | inactive
48 | CCn1c2ccccc2c2cc(NC(=O)COc3ccc(C)cc3C)ccc21 | inactive
49 | Cc1ccc(S(=O)(=O)N(C)C2(C)CCS(=O)(=O)C2)cc1 (centres undefined) | inactive
50 | COc1ccc(-c2cccc(NS(=O)(=O)c3cc(C)c(OC)c(C)c3C)c2)nn1 | 3.66 µM (active)
51 | CNC(=O)c1ccc(-c2nc(CN3CCc4ccccc43)c(C)o2)cc1 | inactive
52 | COc1cccc(-c2cc3nc(NCCOc4ccccc4Cl)n(C)c(=O)c3s2)c1 | inactive

Row | Compound | Potency
53 | Cc1cccc(CNS(=O)(=O)c2ccc(-c3cnc(C4CC4)o3)cc2)c1 | inactive
54 | CSc1ccc(CCNC(=O)c2cc(C)nc3c2c(C)nn3-c2cccc(F)c2)cc1 | inactive
55 | COC(=O)c1sc2ncccc2c1-n1c(C)ccc1C | inactive
56 | CCOc1ccccc1N1CCN(C(=O)c2ccc3[nH]c(C)c(C)c3c2)CC1 | 8.2 µM (active)
57 | COc1ccc(N2CCN(S(=O)(=O)c3ccc4c(c3)CC(=O)N4)CC2)cc1 | inactive
58 | CN(C)S(=O)(=O)N1CCC(Oc2cccc(C(=O)NCCCC3CCCC3)c2)CC1 | 14.6 µM (active)
59 | COC(=O)c1cc(NC(=O)CCS(=O)(=O)c2cc(Br)cc3c2N(C(=O)C2CC2)CC3)cc(C(=O)OC)c1 | inactive
60 | CC(=O)c1ccc(NC(=O)COc2ccccc2-c2nc(-c3ccccc3)no2)cc1 | inactive
61 | COc1ccc(C(C#N)=C2C=CC(=NO)c3ccccc32)cc1 | 0.82 µM (active)
62 | COCCNc1nc(N)c([N+](=O)[O-])c(N2CCCCCC2)n1 | inactive
63 | COc1ccc(Nc2cc(=O)n(-c3ccccc3)c3c2c(=O)n(C)c(=O)n3C)cc1 | inactive
64 | CCOc1ccc(NC(=O)C(CC(C)C)N2Cc3ccccc3C2=O)cc1 (centres undefined) | inactive
65 | Cc1csc2nc(COc3ccc(NC(=O)COc4ccccc4)cc3)cc(=O)n12 | inactive
66 | COc1ccc(/C=C2\N=C3CCCN3C2=O)cc1 | inactive
67 | CCOc1ccccc1NC(=O)Cn1nnc(C(=O)NCc2cccs2)c1N | 0.259 µM (active)
68 | COc1ccc(-c2noc(CSc3nnc(-c4ccccc4)n3-c3ccc(F)cc3)n2)c(OC)c1 | inactive
69 | CC(Nc1nc(N2CCCC2)nc2ccccc12)c1ccccc1 (centres undefined) | 16.4 µM (active)
70 | O=C1/C(=C\c2ccccc2Cl)SC(=S)N1CCC(=O)N1CCCc2ccccc21 | 23.1 µM (active)
71 | CN(c1ccccc1)S(=O)(=O)c1cccc(NC(=O)Cc2ccc(Cl)cc2)c1 | 23.1 µM (active)
72 | COc1ccc(CNC(=O)c2ccc3c(c2)nc2n3CCOC2)c(OC)c1 | inactive
73 | COc1ccc(CCNC(=O)COC(=O)c2cc(=O)c3ccccc3o2)cc1 | inactive
74 | CN(C)C(=O)c1coc2nc3ccccc3nc12 | inactive
75 | CCc1cnc2c(c1SCC(=O)c1ccccc1)c(=O)n(C)c(=O)n2C | inactive
76 | O=C(NCCNc1ccc([N+](=O)[O-])cc1Cl)c1ccccc1F | inactive
77 | CCOC(=O)c1c(C)oc2nc(C)nc(N(CC(C)C)CC(C)C)c12 | inactive
78 | O=C1C[C@H]2C=CCc3cccc(c32)CN1Cc1ccccc1 | inactive

Row | Compound | Potency
79 | CN(NC(=O)c1ccccc1)c1nc2ccccc2nc1C(F)(F)F | 2.91 µM (active)
80 | COc1ccc(-c2ccc3ncnc(NCc4cccs4)c3c2)cc1OC | inactive
81 | O=C(NC1CCCCC1)c1ccc2c(c1)N(Cc1ccc(Cl)cc1)C(=O)c1ccccc1S2=O (centres undefined) | inactive
82 | CCc1nc(C)ccc1OCC(=O)N(CC)CC | inactive
83 | COc1ccc(CCN2C(=O)N(c3cccc(OC)c3)C(=O)C2CC(=O)Nc2ccccc2)cc1 (centres undefined) | inactive
84 | COc1ccccc1CNS(=O)(=O)c1cc(Br)cc2c1N(C(C)=O)C(C)C2 (centres undefined) | inactive
85 | COc1cc(OC)c(NC(=O)c2nc(-c3ccncc3)no2)cc1Cl | inactive
86 | CC(=O)Nc1ccc2nc(NC(=O)CS(=O)(=O)c3ccc(F)cc3)sc2c1 | inactive
87 | O=S(=O)(CCc1nc2ccccc2o1)c1ccc(Cl)cc1 | inactive
88 | COc1cccc(C(=O)NCc2ccc3c(c2)CCN3C(=O)c2ccncc2)c1 | inactive
89 | O=C(Nc1ccccc1Cl)N1CCC(CN2CCCCC2)CC1 | inactive
90 | Cc1ccc(C(=O)C[n+]2cc(-c3ccccc3)n3c2CCCCC3)cc1 | 8.2 µM (active)
91 | Cc1oc(C)c2c(=O)cc(-c3ccc4c(c3)OCO4)cc(OC(=O)c3ccc(Cl)cc3)c12 | inactive
92 | COc1cccc2sc(N(CCCN(C)C)C(=O)CCS(=O)(=O)c3ccccc3)nc12 | 18.4 µM (active)
93 | Cc1[nH]c2ccc(C(=O)N3CCN(C)CC3)cc2c1C | inactive
94 | COc1cc(-c2c(-c3ccc4c(c3)OCO4)noc2C)ccc1F | 3.26 µM (active)
95 | CCN(CC)CCNCC(=O)Nc1ccc(Oc2ccccc2)cc1 | inactive
96 | O=C(Nc1nnc(C2CC(=O)N(c3ccc(Cl)cc3)C2)s1)c1ccco1 (centres undefined) | inactive
97 | CCC(=O)N1CCc2cc(S(=O)(=O)NC(Cc3ccccc3)C(=O)NCc3ccccc3)ccc21 (centres undefined) | inactive
98 | Clc1ccc(CSc2nncn3c2cc2occc23)cc1 | inactive
99 | Cc1ccc2c(c1)C1CN(C)CCC1N2S(=O)(=O)c1ccc(Oc2ccc([N+](=O)[O-])cc2)cc1 (centres undefined) | 18.4 µM (active)
100 | Cc1ccc(Nc2ccc3cc(S(=O)(=O)N4CCCCC4)ccc3n2)cc1F | inactive
101 | CC1=C(C(=O)OCC2CCCCC2)C(c2c(F)cccc2Cl)CC(=O)N1 (centres undefined) | inactive
102 | COc1cccc(CNC(=O)C2CCC(CNS(=O)(=O)c3cccs3)CC2)c1 (centres undefined) | inactive
103 | COc1ccc(NC(=O)c2ccc3nc(CCc4ccccc4)oc3c2)c(OC)c1 | inactive
104 | O=C(NCCC1CCCCN1S(=O)(=O)c1ccc(F)cc1)C(=O)NC1CC1 (centres undefined) | inactive
